Records with an inconclusive call do not appear. Activity calls are given as the source filed them. Unless noted, calls follow the shape of the dose curve; as a rule, active = well fitted curve in the direction sought with a large enough effect; inconclusive = small, poorly fitted or top-dose-only effect, or another doubt; inactive = no such curve, though single readings can be large; an effect the other way counts as inactive or inconclusive.
Tests used:
[1] = AP1 Signaling Pathway (AID 357; active = well fitted curve in either direction with a large enough effect, not every such curve was filed as active;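 also: ME-180 reporter cells stimulated with EGF at its EC50 level; % is scaled to controls: 0 for no effect and ±100 for the full control effect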); settings: ME-180 AP-1-bla reporter, EGF-induced, beta-lactamase ratio, 5 h; at 7.69 µM (top of the series) unless noted
Summary of the method: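 First, ME-180 AP-1-bla cells were cultured overnight at 37 °C in low-serum Opti-MEM. Next, titrated compounds with EC50 EGF were incubated 5 hours. Finally, CCF4 was added for 2.5 hours and the 460/530 nm ratio recorded.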

[2] = NFAT Signaling Pathway (AID 444; active = well fitted curve in either direction with a large enough effect, not every such curve was filed as active;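 also: carbachol stimulus at about its EC50 of 1 µM final; % is scaled to controls: 0 for no effect and ±100 for the full control effect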); settings: Jurkat NFAT-bla M1, carbachol, beta-lactamase ratio, 5 h; at 7.69 µM (top of the series) unless noted
Summary of the method: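 Jurkat cells with NFAT-driven β-lactamase reporter and co-expressed M1 receptor, stimulated with carbachol (final 1 uM, ~EC50), compound titration, 5 h at 37 °C. CCF4 loaded 1 h at RT; 460/530 nm ratio gave %activity and AC50.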

[3] = Stat Signaling Pathway (AID 446; active = well fitted curve in either direction with a large enough effect, not every such curve was filed as active;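 also: ME-180 cervical cancer cells given 40 pM IL-6 alongside compound; SIE-controlled beta-lactamase reporter measured as 460/530 nm FRET emission ratio; % is scaled to controls: 0 for no effect and ±100 for the full control effect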); settings: ME-180 SIE beta-lactamase reporter, IL-6 stimulated, 5 h; at 7.69 µM (top of the series) unless noted
Summary of the method: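 ME-180 cells carrying a SIE-driven beta-lactamase reporter are stimulated with 40 pM IL-6 for 5 h at 37C in the presence of compound. The 460/530 nm FRET substrate ratio is read after 2.5 h at RT. Data are normalised to 300 pM IL-6 and to 125 nM JAK inhibitor controls.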

[4] = molecular target: Glucocorticoid receptor (Homo sapiens) (UniProt P04150); test: GR-GFP Redistribution (AID 450;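 active = compounds whose dose series gives a full or clear partial fitted curve of increased nuclear translocation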; also: potency is read from the fitted curve at half-maximal effect); settings: U2OS GR-GFP nuclear translocation, laser cytometry, 2 h
Glucocorticoid receptor (Homo sapiens), sequence (P04150 whole entry, looked up, the tested form may be a part): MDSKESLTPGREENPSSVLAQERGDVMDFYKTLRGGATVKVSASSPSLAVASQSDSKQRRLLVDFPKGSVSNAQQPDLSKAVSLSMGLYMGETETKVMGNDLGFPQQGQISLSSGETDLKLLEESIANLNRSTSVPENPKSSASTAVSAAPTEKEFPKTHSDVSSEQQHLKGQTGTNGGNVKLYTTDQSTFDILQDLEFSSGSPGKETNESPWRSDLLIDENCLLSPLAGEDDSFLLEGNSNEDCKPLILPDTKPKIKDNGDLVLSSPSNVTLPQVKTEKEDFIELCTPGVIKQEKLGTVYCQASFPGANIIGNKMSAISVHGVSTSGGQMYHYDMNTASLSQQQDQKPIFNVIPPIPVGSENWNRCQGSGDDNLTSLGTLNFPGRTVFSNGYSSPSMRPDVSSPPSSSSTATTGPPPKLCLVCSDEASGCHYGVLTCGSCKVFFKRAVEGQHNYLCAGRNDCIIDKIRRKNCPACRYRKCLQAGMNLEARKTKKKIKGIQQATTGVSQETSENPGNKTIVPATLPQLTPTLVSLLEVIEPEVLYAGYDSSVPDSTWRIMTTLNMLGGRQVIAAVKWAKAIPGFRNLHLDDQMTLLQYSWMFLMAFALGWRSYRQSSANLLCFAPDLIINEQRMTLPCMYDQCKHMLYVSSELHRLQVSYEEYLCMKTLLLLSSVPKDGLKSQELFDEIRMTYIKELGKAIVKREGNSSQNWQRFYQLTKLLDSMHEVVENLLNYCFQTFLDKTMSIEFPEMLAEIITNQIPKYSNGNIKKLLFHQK

[5] = molecular target: Glucocorticoid receptor (Homo sapiens) (UniProt P04150); test: GR-EFC Redistribution (AID 451; calls by dose curve; also: potency is read from the fitted curve at half-maximal effect); settings: CHO-K1 GR-EFC translocation, beta-gal luminescence, 2 h
Summary of the method: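 CHO-K1 cells expressing nuclear EA and GR-ED fragments of b-gal; compounds titrated up to 46 uM final, 2 h at 37 C. GR nuclear translocation read as complemented b-gal luminescence after 1 h RT detection.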

[6] = molecular target: Mitogen-activated protein kinase 10 (Mus musculus) (UniProt Q61831); test: JNK3 AlphaScreen Assay (AID 530; active = well fitted curve in either direction with a large enough effect, not every such curve was filed as active;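 also: kinase came from lysate of stimulated human HepG2 cells; signal reports phosphorylation of biotinylated GST-cJun 1-79 at Ser73 with 10 µM ATP; % is scaled to controls: 0 for no effect and ±100 for the full control effect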)
Summary of the method: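 Pre-activated (IL-1β/TNFα) JNK3 in HepG2 lysates phosphorylates biotin-GST-cJun(1-79), 10 uM ATP; anti-phospho-cJun(Ser73) AlphaScreen read at room temperature, pH 7.6 Tris buffer. Compounds pre-incubated 15 min as titrations.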

[7] = qHTS Assay for Lipid Storage Modulators (AID 1519; calls by dose curve); settings: Drosophila S3 cells, BODIPY lipid droplet/cell ratio, laser cytometry, cells loaded with oleic acid; for activity change, negative = inhibition: at 57.5 µM (top of the series)
Summary of the method: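 Cells seeded at 5,000 per well were treated with compounds over a concentration series and loaded with oleic acid (400 uM, as added). Lipid droplet fluorescence (488 nm excitation, 500-530 nm channel) was read by laser-scanning cytometry and normalized to 20 uM Triacsin C.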

[8] = molecular target: Dual specificity protein kinase CLK4 (Homo sapiens) (UniProt Q9HAZ1); test: qHTS Assay for Inhibitors of CDC-like Kinase 4 (ADP-FP Assay) (AID 1795); also: nearly all actives have a fitted effect of over 60% in size; also: potency is read from the fitted curve at half-maximal effect
Dual specificity protein kinase CLK4 (Homo sapiens), sequence (Q9HAZ1 whole entry, looked up): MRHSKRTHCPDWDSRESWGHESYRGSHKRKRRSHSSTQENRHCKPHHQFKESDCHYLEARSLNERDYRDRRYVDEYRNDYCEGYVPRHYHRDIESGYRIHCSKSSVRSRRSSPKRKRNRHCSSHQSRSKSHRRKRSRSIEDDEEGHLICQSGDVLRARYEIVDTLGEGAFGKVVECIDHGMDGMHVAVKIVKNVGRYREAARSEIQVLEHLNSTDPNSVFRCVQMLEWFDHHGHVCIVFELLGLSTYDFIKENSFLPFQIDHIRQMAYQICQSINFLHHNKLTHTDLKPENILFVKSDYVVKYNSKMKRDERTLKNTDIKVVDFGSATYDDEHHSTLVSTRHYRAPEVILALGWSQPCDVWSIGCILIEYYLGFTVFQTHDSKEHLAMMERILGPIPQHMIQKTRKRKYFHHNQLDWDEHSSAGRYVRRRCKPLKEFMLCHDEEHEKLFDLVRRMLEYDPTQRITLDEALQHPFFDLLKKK
Summary of the method: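 Kinase activity was followed as ADP output, converted from fluorescence polarization with a calibration curve. Reactions ran one hour at low ATP (1 uM) with RS peptide substrate.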

[9] = molecular target: Ubiquitin carboxyl-terminal hydrolase 1 (Homo sapiens) (UniProt O94782); test: Inhibitors of USP1/UAF1: Pilot qHTS (AID 504865); also: nearly all actives have a fitted effect of over 35% in size; also: potency is read from the fitted curve at half-maximal effect
Ubiquitin carboxyl-terminal hydrolase 1 (Homo sapiens), sequence (O94782 whole entry, looked up): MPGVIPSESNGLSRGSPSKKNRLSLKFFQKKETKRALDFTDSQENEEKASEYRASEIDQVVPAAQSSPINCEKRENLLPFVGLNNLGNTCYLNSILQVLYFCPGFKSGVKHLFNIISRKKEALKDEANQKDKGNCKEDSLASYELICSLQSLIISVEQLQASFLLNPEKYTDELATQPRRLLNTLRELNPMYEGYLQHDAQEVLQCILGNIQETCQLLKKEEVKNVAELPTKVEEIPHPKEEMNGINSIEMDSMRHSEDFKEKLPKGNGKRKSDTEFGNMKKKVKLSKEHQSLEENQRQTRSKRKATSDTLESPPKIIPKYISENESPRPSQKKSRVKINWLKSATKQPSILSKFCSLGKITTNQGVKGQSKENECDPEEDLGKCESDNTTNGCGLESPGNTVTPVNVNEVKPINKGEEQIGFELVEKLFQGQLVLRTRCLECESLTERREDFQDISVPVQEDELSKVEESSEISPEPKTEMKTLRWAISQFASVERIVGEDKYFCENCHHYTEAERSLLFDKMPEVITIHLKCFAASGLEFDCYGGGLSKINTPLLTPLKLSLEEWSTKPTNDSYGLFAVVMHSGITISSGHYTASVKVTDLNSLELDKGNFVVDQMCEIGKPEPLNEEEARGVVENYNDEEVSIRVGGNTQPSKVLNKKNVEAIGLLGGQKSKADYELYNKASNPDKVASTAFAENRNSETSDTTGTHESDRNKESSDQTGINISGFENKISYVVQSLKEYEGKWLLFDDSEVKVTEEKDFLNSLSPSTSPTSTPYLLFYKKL
Summary of the method: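 Enzyme-free wells gave the negative control, while test wells held 1nM USP1/UAF1 preincubated with compound for 15 min at room temperature. Ub-Rho at 150nM final started the reaction, and fluorescence at 480/540 nm was recorded kinetically.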

[10] = Primary qHTS for small molecule stabilizers of the endoplasmic reticulum resident proteome: Secreted ER Calcium Modulated Protein (SERCaMP) assay (AID 1508630); also: % is scaled to controls: 0 for no effect and ±100 for the full control effect
Summary of the method: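 GLuc-SERCaMP-expressing SH-SY5Y cells, pretreated 16 h with compound, are challenged with thapsigargin to empty ER calcium stores; after 4 h, coelenterazine is added directly to the medium and luminescence is imaged.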

[11] = molecular target: Lysosomal acid glucosylceramidase (Homo sapiens) (UniProt P04062); test: Glucocerebrosidase-p2 (AID 348; in the data active = potency below about 10 µM; also: potency is read from the fitted curve at half-maximal effect); settings: purified GBA, blue fluorogenic substrate, 40 min
Lysosomal acid glucosylceramidase (Homo sapiens), sequence (P04062 whole entry, looked up): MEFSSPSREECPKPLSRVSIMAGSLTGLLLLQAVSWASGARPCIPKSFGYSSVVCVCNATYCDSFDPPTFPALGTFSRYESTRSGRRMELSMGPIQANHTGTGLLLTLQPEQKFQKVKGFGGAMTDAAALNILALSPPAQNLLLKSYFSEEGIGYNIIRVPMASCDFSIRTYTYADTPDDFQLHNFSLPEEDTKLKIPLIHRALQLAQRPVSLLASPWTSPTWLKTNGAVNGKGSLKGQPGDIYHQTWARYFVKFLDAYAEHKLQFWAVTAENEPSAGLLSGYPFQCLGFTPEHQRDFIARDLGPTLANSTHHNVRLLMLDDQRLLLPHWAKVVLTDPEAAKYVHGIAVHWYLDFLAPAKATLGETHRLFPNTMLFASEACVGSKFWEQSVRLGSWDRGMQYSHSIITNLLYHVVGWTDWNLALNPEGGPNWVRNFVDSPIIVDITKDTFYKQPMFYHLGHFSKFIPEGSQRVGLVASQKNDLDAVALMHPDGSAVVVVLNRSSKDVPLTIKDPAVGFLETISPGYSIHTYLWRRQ
Summary of the method: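 Compounds titrated from 0.6 nM upwards against 0.2 nM enzyme in pH 5.9 citric acid/KH2PO4, taurocholate, tween-20; blue fluorogenic substrate 80 uM, 40 min room temperature, stopped and read Ex 365/Em 440 for AC50.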

[12] = molecular target: Cytochrome P450 1A2 (Homo sapiens) (UniProt P05177); test: p450-cyp1a2 (AID 410; calls by dose curve; also: potency is read from the fitted curve at half-maximal effect)
Cytochrome P450 1A2 (Homo sapiens), sequence (P05177 whole entry, looked up): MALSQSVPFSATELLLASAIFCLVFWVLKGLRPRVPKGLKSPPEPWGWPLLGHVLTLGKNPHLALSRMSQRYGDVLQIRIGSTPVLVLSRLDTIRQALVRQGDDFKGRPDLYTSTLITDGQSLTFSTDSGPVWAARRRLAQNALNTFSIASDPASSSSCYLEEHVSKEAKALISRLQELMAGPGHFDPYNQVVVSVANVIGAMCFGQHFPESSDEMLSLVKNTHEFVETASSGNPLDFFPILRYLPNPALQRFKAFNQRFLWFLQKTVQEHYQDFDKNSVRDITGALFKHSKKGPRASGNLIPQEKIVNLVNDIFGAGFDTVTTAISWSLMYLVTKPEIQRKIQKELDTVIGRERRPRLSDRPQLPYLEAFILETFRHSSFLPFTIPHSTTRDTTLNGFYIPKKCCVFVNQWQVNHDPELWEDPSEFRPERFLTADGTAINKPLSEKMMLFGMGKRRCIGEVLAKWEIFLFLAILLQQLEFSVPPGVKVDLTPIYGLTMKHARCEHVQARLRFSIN
Summary of the method: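 20nM CYP1A2 with 100uM Luciferin-ME (at Km) in 100mM KPO4; compound preincubated 10 min, NADPH regeneration added, 60 min at room temperature. Luciferin quantified by luminescence after detection reagent; normalized to 57 uM furafylline.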

[13] = molecular target: 3',5'-cyclic-AMP phosphodiesterase 4B (Homo sapiens) (UniProt Q07343); test: qHTS Assay for Inhibitors of PDE-IV (AID 607; active = well fitted activation curve with a large enough effect in the main read-out, with a control signal flat, not every such curve was filed as active; also: % of control where 0% means no effect)
3',5'-cyclic-AMP phosphodiesterase 4B (Homo sapiens), sequence (Q07343 whole entry, looked up): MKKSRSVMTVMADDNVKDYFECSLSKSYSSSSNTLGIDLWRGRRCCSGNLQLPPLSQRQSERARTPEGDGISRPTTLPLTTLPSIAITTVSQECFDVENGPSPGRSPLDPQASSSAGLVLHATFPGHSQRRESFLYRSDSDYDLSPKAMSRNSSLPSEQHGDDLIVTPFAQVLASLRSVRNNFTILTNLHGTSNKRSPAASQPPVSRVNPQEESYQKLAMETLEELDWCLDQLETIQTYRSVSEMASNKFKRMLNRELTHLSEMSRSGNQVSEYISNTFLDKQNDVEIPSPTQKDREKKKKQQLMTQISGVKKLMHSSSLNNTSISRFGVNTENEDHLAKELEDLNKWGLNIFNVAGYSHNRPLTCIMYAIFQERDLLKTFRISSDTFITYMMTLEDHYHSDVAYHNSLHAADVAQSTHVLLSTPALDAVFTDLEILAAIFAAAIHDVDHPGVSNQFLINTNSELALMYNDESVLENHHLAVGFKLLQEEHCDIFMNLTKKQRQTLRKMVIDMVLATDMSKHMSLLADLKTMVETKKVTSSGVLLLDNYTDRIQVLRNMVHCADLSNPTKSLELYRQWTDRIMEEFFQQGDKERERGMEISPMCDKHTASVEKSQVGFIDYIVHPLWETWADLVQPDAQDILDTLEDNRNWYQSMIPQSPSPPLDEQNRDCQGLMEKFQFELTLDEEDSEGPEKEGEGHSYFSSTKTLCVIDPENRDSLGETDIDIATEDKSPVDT
Summary of the method: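 HEK293 ACTOne cells with CNG channel (1000/well), endogenous PDE4; membrane potential dye, compounds up to 22.9 uM final. Fluorescence Ex 535/Em 590; RO 20-1724 (100 uM final) as reference.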

[14] = molecular target: Cytochrome P450 3A4 (Homo sapiens) (UniProt P08684); test: qHTS Assay for Inhibitors and Substrates of Cytochrome P450 3A4 (AID 884); also: potency is read from the fitted curve at half-maximal effect; nearly all actives have a fitted effect of over 50% in size
Cytochrome P450 3A4 (Homo sapiens), sequence (P08684 whole entry, looked up): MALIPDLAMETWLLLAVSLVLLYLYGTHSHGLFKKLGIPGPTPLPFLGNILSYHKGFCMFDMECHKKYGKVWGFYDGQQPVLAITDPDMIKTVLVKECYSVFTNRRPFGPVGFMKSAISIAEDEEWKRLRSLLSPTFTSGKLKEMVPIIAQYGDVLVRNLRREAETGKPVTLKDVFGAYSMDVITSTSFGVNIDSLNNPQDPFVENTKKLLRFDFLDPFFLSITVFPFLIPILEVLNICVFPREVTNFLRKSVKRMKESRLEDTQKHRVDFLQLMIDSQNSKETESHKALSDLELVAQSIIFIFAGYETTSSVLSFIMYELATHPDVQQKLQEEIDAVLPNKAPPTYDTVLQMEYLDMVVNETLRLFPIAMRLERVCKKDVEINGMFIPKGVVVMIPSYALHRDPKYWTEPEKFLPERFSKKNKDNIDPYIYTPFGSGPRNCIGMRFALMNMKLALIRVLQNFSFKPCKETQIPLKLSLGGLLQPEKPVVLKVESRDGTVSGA
Summary of the method: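 20 nM human CYP3A4 with 25 uM Luciferin-PPXE (at KM) in 200 mM KPO4, preincubated 10 min with compound; NADPH regeneration started a 60 min RT reaction. Luciferin detected by luminescence, normalized to 57 uM ketoconazole as full inhibition.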

[15] = molecular target: Cytochrome P450 3A4 (Homo sapiens) (UniProt P08684); test: qHTS Assay for Activators of Cytochrome P450 3A4 (AID 885); also: nearly all actives have a fitted effect of over 65% in size
Summary of the method: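 Human CYP3A4 (20 nM) with Luciferin-PPXE at 25 uM (its KM) in 200 mM KPO4; 10 min compound preincubation, then NADPH regeneration and 60 min reaction at RT. Luciferin read by luminescence; normalized to 57 uM ketoconazole full inhibition.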

[16] = molecular target: Cytochrome P450 2C19 (Homo sapiens) (UniProt P33261); test: qHTS Assay for Inhibitors and Substrates of Cytochrome P450 2C19 (AID 899); also: potency is read from the fitted curve at half-maximal effect; nearly all actives have a fitted effect of over 60% in size
Cytochrome P450 2C19 (Homo sapiens), sequence (P33261 whole entry, looked up): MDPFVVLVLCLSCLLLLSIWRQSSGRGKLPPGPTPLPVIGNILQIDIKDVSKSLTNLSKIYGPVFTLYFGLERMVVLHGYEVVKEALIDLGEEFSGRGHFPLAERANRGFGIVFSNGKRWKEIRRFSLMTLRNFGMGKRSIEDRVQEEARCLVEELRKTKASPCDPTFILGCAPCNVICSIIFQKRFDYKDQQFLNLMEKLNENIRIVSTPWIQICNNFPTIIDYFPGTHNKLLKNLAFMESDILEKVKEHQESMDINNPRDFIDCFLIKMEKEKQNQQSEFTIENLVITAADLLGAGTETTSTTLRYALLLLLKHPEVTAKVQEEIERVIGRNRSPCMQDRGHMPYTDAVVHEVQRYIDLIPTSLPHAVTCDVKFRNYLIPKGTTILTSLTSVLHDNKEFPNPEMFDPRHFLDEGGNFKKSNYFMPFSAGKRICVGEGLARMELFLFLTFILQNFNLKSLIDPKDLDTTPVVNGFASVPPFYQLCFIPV
Summary of the method: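 5 nM human CYP2C19 with 10uM Luciferin-H EGE (at KM) in 50mM KPO4, compound preincubated 10 min at 37C, then NADPH regeneration for 60 min at 37C. Luciferin read by luminescence after detection reagent; normalized to 57uM ketoconazole as full inhibition.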

[17] = molecular target: Cytochrome P450 2C9 (Homo sapiens) (UniProt P11712); test: qHTS Assay for Inhibitors and Substrates of Cytochrome P450 2C9 (AID 883); also: % is scaled to controls: 0 for no effect and ±100 for the full control effect; nearly all actives have a fitted effect of over 60% in size
Summary of the method: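 Human CYP2C9 (10nM) with Luciferin-H at 100uM (its KM) in 25mM KPO4; compound preincubated 10 min at 37C, then NADPH regeneration for 60 min at 37C. Luciferin read by luminescence after detection reagent; normalized to 57uM sulphaphenazole as full inhibition.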

[18] = Confirmation and Secondary Assay for Modulators of Hemoglobin Beta Chain Splicing at IVS2 654 locus (AID 910);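 also: HeLa cells stably carrying EGFP split by mutant beta-globin IVS2-654 intron; % of control where 0% means no effect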
Summary of the method: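 HeLa cells stably expressing EGFP interrupted by β-globin IVS2-654 intron, seeded overnight in Opti-MEM/2% FCS, then treated 2 days at 37 °C. Restored splicing read as total peak GFP intensity per well by laser scanning cytometry (488 nm excitation, 500–520 nm emission); 500 nM antisense PNA as control.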

[19] = Confirmation and Secondary Assay for Modulators of Hemoglobin Beta Chain Splicing at IVS2 705 locus (AID 930);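 also: HeLa cells stably expressing the EGFP-705 splicing reporter; GFP fluorescence per well restored by corrected splicing of the IVS2-705 intron in EGFP; % of control where 0% means no effect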
Summary of the method: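 Secondary splice-site specificity test uses HeLa expressing CMV-driven EGFP interrupted by IVS2-705; cells were treated 2 days at 37C with 500 nM antisense PNA as positive control.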

[20] = measured here: cell count channel max response
[21] = measured here: lipid channel max response

CNc1ncnc2ccc(-c3ccccc3C)cc12
-15.2%: max response [7, 21]
-12.3%: max response [7, 20]
inactive: activity change, negative = inhibition [1] -4.22% | activity change, negative = inhibition [2] 3.06% | activity, negative = inhibition [3] -3.66% | Potency [4] > 46 µM | Potency [5] > 46 µM | outcome [6] | activity change, negative = inhibition [7] -7.2% | Potency [9] | Potency [10]
active: Potency [8] 8.91 µM

COc1ccc2[nH]cc(CCNc3ncncc3-c3c(C)noc3C)c2c1
active: Potency [12] 12.6 µM | Potency [14] 794 nM | Potency [16] 3.16 µM
11.1%: max response [7, 20]
18.3%: max response [7, 21]
inactive: Potency [11] > 11.4 µM | activity change, negative = inhibition [1] -11.4% | activity change, negative = inhibition [2] -0.0502% | activity, negative = inhibition [3] -10.2% | Potency [4] > 46 µM | Potency [5] > 46 µM | outcome [6] | Potency [13] | Potency [15] | activity change, negative = inhibition [7] 7.61% | Potency [8] | Potency [9] | Potency [10]

COc1ccccc1-c1cc(NCc2ccccc2)ncn1
inactive: Potency [11] > 11.4 µM | activity change, negative = inhibition [1] 3.71% | activity change, negative = inhibition [2] -5.25% | activity, negative = inhibition [3] 2.32% | Potency [4] > 46 µM | Potency [5] > 46 µM | outcome [6] | activity change, negative = inhibition [17] 35.7% [at 2.29 µM] | activity change, negative = inhibition [7] 2.28% | Potency [8] | Potency [10]
active: Potency [12] 2.51 µM | Potency [9] 22.4 µM
10.5%: max response [7, 21]
10.9%: max response [7, 20]

COc1ccc(CNc2cc(-c3cccc(C#N)c3)ncn2)c(OC)c1
inactive: Potency [11] > 11.4 µM | activity change, negative = inhibition [1] -14.7% | activity, negative = inhibition [3] -2.42% | Potency [4] > 46 µM | Potency [5] > 46 µM | outcome [6] | activity change, negative = inhibition [7] 7.91% | Potency [8] | Potency [9] | Potency [10]
18.5%: max response [7, 20]
23.9%: max response [7, 21]

Cc1noc(C)c1-c1nccc(-n2ccnc2)n1
active: Potency [12] 0.2 µM | Potency [14] 1260 nM | Potency [16] 3.98 µM
inactive: Potency [11] > 11.4 µM | activity change, negative = inhibition [1] 3.6% | activity change, negative = inhibition [2] -0.351% | activity, negative = inhibition [3] 16.2% | Potency [4] > 46 µM | Potency [5] > 46 µM | outcome [6] | Potency [13] | activity change, negative = inhibition [17] 16.1% [at 2.29 µM] | Potency [15] | outcome [18] | outcome [19] | activity change, negative = inhibition [7] 7.83% | Potency [9] | Potency [10]
12.5%: max response [7, 20]
20.6%: max response [7, 21]
